Test results: the supplement of paper PMC4206467

These compounds were tested on Perkinsus marinus PRA240 (assay: ATP content (proliferation) relative to DMSO control; higher = more parasite growth (less inhibition)). Details: 20 µM; 4 days.
Experimental: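 Perkinsus marinus PRA240 trophozoites (2-5x10^6 cells/ml, 100 µl, 96-well) were exposed once to MMV Malaria Box compounds at 20 µM (0.1% DMSO) in triplicate. ATP content (ATPlite bioluminescence) was read at day 4 post-exposure and normalised to DMSO + cells control wells (100% activity). Compounds were identified by joining plate and well to the Malaria Box list.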

Row | Structure (SMILES) | ATP content [%]
1 | Cc1cc(Nc2ccc(OCc3ccccc3)cc2)nc2cc(O)ccc12 | 4.92
2 | CC(C)(C)C(=O)Nc1ccc(C(=O)Nc2cccc(-c3nc4ccccc4[nH]3)c2)cc1 | 67.7
3 | OC1CCCCC1C1(NC(=S)Nc2ccccc2)CCCCC1 (configuration not stated) | 127
4 | O=C(NCc1ccco1)C1CCN(S(=O)(=O)c2ccc(Br)cc2)CC1 | 147
5 | O=C(NCC1Cc2cccc(-c3ccncc3)c2O1)c1csc2c1CCCC2 (configuration not stated) | 114
6 | Cc1cccc(N2C(=O)C3C(C2=O)C2(c4ccccc4)C(=O)C3(c3ccccc3)C(c3ccc4c(c3)OCO4)=C2c2ccc3c(c2)OCO3)c1 (configuration not stated) | 110
7 | COc1ccccc1CNC(=O)C1c2ccccc2C(=O)N(CC(C)C)C1c1cccs1 (configuration not stated) | 111
8 | COCCn1c(C)nc2ccccc2c1=O | 130
9 | CCOc1cc2c(cc1OCC)C(c1cc(Cl)ccc1O)NCC2 (configuration not stated) | 91.6
10 | COc1ccc(C=C2SC(Nc3ccc(F)cc3)=NC2=O)c(OC)c1 | 60.7
11 | CC1CCCCN1CCCNC(=O)c1ccc2c(c1)sc1nc(-c3ccc(F)cc3)cn12 (configuration not stated) | 133
12 | Cc1ccc2cc3c(N)c4c(C)ccc(C)c4nc3nc2c1 | 142
13 | O=C(NC1CCN(Cc2ccccc2)CC1)c1cc(-c2cccnc2)nc2ccc(Cl)cc12 | 137
14 | OC(CNC1CCCC1)Cn1c2ccccc2c2ccccc21 (configuration not stated) | 148
15 | CCCN(CCC)CCCNC(=O)c1cc2c(-c3ccc(OC)c(OC)c3)nn(C)c2s1 | 80.3
16 | Nc1nc(Nc2cccc(F)c2)nc2ccccc12 | 26
17 | O=C(Nc1ccc(Cl)cc1C(=O)Nc1ccncc1)c1ccc(Cl)cc1Cl | 103
